# Experimental data from PubChem BioAssay (Tox21).
# Inconclusive results are not listed. Entries that show only a call come without a potency. The source made the active and inactive calls. The call rests on the fitted dose curve; in most records, active means well fitted inhibition curve with a large enough effect in the repeat runs; inconclusive means weak or mixed curves; inactive means no such curve, though single readings can be large or run the other way.
# Biological target: Cytochrome P450 3A4 (Homo sapiens) (UniProt P08684)
# Sequence (P08684 whole entry, looked up): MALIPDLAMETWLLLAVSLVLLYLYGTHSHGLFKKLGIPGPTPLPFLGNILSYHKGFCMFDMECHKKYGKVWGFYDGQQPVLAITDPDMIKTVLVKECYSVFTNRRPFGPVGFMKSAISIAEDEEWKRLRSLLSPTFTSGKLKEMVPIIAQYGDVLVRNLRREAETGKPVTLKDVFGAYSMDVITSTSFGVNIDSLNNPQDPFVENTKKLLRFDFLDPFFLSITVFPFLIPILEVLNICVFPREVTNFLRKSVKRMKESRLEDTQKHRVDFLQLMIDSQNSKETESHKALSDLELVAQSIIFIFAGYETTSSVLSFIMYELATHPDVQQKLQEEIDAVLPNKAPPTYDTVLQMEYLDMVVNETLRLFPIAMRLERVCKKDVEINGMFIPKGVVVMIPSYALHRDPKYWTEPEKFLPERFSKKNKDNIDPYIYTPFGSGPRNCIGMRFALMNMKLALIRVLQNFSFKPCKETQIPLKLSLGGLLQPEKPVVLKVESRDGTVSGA
# Test: Cytochrome P450 Family 3 Subfamily A Member 4 (CYP3A4) small molecule antagonists: luciferase reporter qHTS assay (AID 1671201); further: nearly all actives have a fitted effect of over 50% in size
# Details: P450-Glo CYP3A4 enzyme, luciferin luminescence, 1 h; series mostly up to 115 µM
# Method in brief: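 Relative luminescence units after 20 min with luciferin detection reagent served as read-out. Beforehand, CYP3A4 turned over a proluciferin substrate for 1 h at room temperature with NADPH regeneration, following 10 min compound preincubation.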
# Potency means the concentration at half of the fitted maximal effect.
row,SMILES,Potency
1,O=C(COCCOCCOCC(=O)Nc1c(I)cc(I)c(C(=O)O)c1I)Nc1c(I)cc(I)c(C(=O)O)c1I,inactive
2,CCC(=O)OCCC(C)CCC=C(C)C (stereo not drawn),12.6 µM (active)
3,CC(C)COC(=O)/C=C/c1ccccc1,inactive
4,Cc1nc([N+](=O)[O-])cn1-c1ccc([N+](=O)[O-])cc1,inactive
5,CCCO,inactive
6,CCN(CCC#N)c1ccccc1,inactive
7,C=CCOC(=O)c1ccc(C(=O)OCC=C)c(C(=O)OCC=C)c1,1.78 µM (active)
8,C=COCCOCCOC=C,inactive
9,CC(=O)N1CCN(c2ccc(O)cc2)CC1,inactive
10,CCOC(=O)CC#N,inactive
11,CNC(=O)C(c1ccccc1)c1ccccc1,inactive
12,CCN(Cc1cccc(S(=O)(=O)O)c1)c1ccccc1,inactive
13,CCOc1ccc(NC(=O)OC(C)C)cc1OCC,inactive
14,CC(C)c1ccccc1O,inactive
15,C=CCOCC(O)CCl (stereo not drawn),inactive
16,CCOC(=O)C(=O)c1csc(NC=O)n1,inactive
17,Cc1nc2ccccc2c(=O)o1,inactive
18,O=C(O)c1ccccc1C(=O)OCc1ccccc1,inactive
